Experimental data from PubChem BioAssay (Tox21).
Where “and” joins values, the source holds several entries; their conditions need not be identical. Equal values may be shown once. Records with an inconclusive call do not appear. Some structures have more than one record in an assay (separate samples or runs), and their calls can disagree. Calls of active or inactive are those of the source. Unless noted, calls follow the shape of the dose curve; as a rule, active = well fitted curve in the direction sought with a large enough effect in the repeat runs; inconclusive = weak or mixed curves; inactive = no such curve, though single readings can be large; an effect the other way counts as inactive or inconclusive.

Experiments:
[1] = biological target: Thyrotropin-releasing hormone receptor (Homo sapiens) (UniProt P34981); assay: qHTS assay to identify small molecule agonists of the thyrotropin-releasing hormone receptor (TRHR) signaling pathway (AID 1346891; calls by dose curve; also: potency is read from the fitted curve at half-maximal effect; as to activation: series mostly up to about 58 µM)
Chain of Thyrotropin-releasing hormone receptor (Homo sapiens) (P34981 whole entry, looked up): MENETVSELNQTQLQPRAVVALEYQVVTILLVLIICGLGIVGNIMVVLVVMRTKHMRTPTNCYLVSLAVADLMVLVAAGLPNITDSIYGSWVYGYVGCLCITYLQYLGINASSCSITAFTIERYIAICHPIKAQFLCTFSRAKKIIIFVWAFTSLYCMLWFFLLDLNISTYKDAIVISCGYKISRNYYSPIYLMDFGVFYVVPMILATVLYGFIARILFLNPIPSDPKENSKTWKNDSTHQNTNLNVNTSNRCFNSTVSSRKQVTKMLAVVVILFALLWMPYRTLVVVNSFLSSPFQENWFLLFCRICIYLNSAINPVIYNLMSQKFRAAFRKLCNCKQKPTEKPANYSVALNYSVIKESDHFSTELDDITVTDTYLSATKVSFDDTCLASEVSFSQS
How it was run: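 Screening of agonists relied on calcium signalling in HEK293 cells expressing human TRHR: dye loading 2 h at 37 °C preceded compound addition and a 3-min fluorescence time course.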

[2] = Human pregnane X receptor (PXR) small molecule agonists, qHTS cell viability counter screen (AID 1346977); also: nearly all actives have a fitted effect of over 50% in size; also: potency is read from the fitted curve at half-maximal effect
How it was run: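 Tox21 qHTS format; PXR-Luc HepG2, 2,000/well, charcoal-stripped FBS 5%. Cpd exposure 24hr. Read: CellTiter-Fluor fluorescence, multiplexed with luciferase.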

[3] = Caspase-3/7 induction in HepG2 cells by small molecules, qHTS assay (AID 1346978); also: nearly all actives have a fitted effect of over 15% in size
How it was run: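 Wild-type HepG2 cells, 2,000/well, settled 5 hr at 37 C and 5% CO2, then compound-treated for 17 hr; caspase-3/7 activity read by luminescent Caspase-Glo 3/7 after 30 min at room temperature.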

[4] = Caspase-3/7 induction in CHO-K1 cells by small molecules, qHTS cell viability counter screen (AID 1346979); also: nearly all actives have a fitted effect of over 35% in size; also: potency is read from the fitted curve at half-maximal effect
How it was run: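 CellTiter-Fluor viability check, qHTS format: wild-type CHO-K1, 16hr compound treatment, 1hr reagent incubation, fluorescence read.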

[5] = Caspase-3/7 induction in CHO-K1 cells by small molecules, qHTS assay (AID 1346980); also: nearly all actives have a fitted effect of over 15% in size
How it was run: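 Wild-type CHO-K1 cells exposed to compounds for 17hr at 37 C, 5% CO2. Caspase-3/7 activity then measured by Caspase-Glo 3/7 luminescence after 30min at room temperature.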

[6] = Caspase-3/7 induction in HepG2 cells by small molecules, qHTS cell viability counter screen (AID 1346981); also: series mostly up to about 92 µM; nearly all actives have a fitted effect of over 30% in size
How it was run: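 Fluorescence read-out of live-cell protease activity (CellTiter-Fluor) after 1 hr with reagent. This was measured in the same wells as the caspase-3/7 luminescence, on HepG2 cells exposed to DMSO-dissolved compounds for 16 hr at 37 C.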

[7] = biological target: Nuclear receptor subfamily 1 group I member 2 (Homo sapiens) (UniProt O75469); assay: Human pregnane X receptor (PXR) small molecule agonists, qHTS assay (AID 1346982); also: nearly all actives have a fitted effect of over 35% in size; also: potency is read from the fitted curve at half-maximal effect
Chain of Nuclear receptor subfamily 1 group I member 2 (Homo sapiens) (O75469 whole entry, looked up): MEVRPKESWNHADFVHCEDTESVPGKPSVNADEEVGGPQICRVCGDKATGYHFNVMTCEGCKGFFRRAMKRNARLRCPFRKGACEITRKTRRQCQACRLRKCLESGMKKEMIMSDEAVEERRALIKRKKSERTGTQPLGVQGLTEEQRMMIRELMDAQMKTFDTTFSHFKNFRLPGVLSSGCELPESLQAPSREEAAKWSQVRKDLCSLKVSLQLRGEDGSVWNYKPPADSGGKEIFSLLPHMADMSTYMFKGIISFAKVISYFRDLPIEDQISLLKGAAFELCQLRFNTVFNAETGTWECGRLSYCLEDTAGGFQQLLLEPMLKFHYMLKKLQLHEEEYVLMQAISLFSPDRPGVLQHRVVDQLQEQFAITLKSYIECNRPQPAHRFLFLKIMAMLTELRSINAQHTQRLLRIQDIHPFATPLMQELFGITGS
How it was run: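 HepG2 PXR-Luc reporter line, 5% charcoal-stripped FBS; 5 hr pre-incubation, compound (DMSO) 24 hr at 37 C/5% CO2; ONE-Glo 30 min RT; luminescence read-out.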

[8] = biological target: Nuclear receptor subfamily 1 group I member 2 (Rattus norvegicus) (UniProt Q9R1A7); assay: Rat pregnane X receptor (rPXR) activation by small molecules, qHTS assay (AID 1346983); conditions: rPXR luciferase reporter cells, One-Glo luminescence, 24 h; max activation: stronger effect = higher value; also: nearly all actives have a fitted effect of over 20% in size
Chain of Nuclear receptor subfamily 1 group I member 2 (Rattus norvegicus) (Q9R1A7 whole entry, looked up): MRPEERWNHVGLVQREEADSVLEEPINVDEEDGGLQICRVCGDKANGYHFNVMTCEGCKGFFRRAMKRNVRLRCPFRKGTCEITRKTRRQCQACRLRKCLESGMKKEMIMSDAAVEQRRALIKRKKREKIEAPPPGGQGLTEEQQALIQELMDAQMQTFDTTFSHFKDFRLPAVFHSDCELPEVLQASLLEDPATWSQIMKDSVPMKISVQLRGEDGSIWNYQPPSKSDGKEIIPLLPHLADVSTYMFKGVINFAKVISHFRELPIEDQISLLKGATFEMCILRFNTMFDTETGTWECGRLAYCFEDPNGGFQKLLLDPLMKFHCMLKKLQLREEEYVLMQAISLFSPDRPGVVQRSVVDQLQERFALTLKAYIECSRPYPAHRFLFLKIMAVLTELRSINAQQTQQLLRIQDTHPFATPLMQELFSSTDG
How it was run: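 Cell-based rPXR activation assay: rPXR cells, 2,000 per well, rested 5hr at 37 C, then exposed to compounds in DMSO for 24 hr at 37 C. Luciferase activity read by One-Glo luminescence after 30 min at room temperature.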

[9] = biological target: Nuclear receptor subfamily 1 group I member 2 (Homo sapiens) (UniProt O75469); assay: CYP3A4 induction through human pregnane X receptor (PXR) by small molecules, qHTS assay (AID 1346984); also: nearly all actives have a fitted effect of over 40% in size
How it was run: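 HepG2-derived DPX-2 line carrying PXR plus a CYP3A4-promoter luciferase reporter; cells plated 5 hr, compound-exposed 24 hr at 37C. CYP3A4 activity probed with 3uM (final) Luciferin-IPA for 3hr, then luciferase read after One-Glo.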

[10] = biological target: Nuclear receptor subfamily 1 group I member 2 (Homo sapiens) (UniProt O75469); assay: Human pregnane X receptor (PXR) activation by small molecules, qHTS assay (AID 1346985); also: nearly all actives have a fitted effect of over 40% in size; also: potency is read from the fitted curve at half-maximal effect
How it was run: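 DPX-2 cells (HepG2 co-transfected with a PXR response element and a CYP3A4-promoter luciferase construct) were seeded at 2,000 per well, rested 5 hr at 37C, then exposed to DMSO-dissolved compounds for 24 hr. Activation was read as luciferase luminescence.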

[11] = biological target: Cytochrome P450 2D6 (Homo sapiens) (UniProt P10635); assay: Cytochrome P450 Family 2 Subfamily D Member 6 (CYP2D6) small molecule antagonists: luciferase reporter qHTS assay (AID 1671196); also: nearly all actives have a fitted effect of over 50% in size; also: potency is read from the fitted curve at half-maximal effect; as to activity change, negative = inhibition: series mostly up to about 120 µM
Chain of Cytochrome P450 2D6 (Homo sapiens) (P10635 whole entry, looked up): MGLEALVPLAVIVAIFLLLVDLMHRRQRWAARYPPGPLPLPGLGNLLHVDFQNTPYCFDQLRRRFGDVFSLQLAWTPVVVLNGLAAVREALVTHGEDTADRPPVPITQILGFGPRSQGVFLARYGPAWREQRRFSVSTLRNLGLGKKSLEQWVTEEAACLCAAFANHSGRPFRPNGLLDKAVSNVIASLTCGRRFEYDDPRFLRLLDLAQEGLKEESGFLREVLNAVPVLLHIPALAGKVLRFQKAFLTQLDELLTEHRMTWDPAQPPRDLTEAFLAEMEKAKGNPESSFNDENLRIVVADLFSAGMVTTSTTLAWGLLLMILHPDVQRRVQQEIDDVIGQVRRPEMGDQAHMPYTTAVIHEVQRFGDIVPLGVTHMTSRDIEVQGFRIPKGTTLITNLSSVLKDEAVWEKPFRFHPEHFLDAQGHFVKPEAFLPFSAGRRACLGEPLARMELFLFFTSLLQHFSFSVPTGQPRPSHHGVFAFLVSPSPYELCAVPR
How it was run: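 Luminogenic proluciferin substrate, CYP2D6 enzyme; 10 min RT preincubation with compound, NADPH regeneration system added, 1 h RT. Stop/detection reagent, 20 min RT, luminescence read (RLU). Signal proportional to CYP activity.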

[12] = biological target: Cytochrome P450 2C19 (Homo sapiens) (UniProt P33261); assay: Cytochrome P450 Family 2 Subfamily C Member 19 (CYP2C19) small molecule antagonists: luciferase reporter qHTS assay (AID 1671197); also: nearly all actives have a fitted effect of over 65% in size; also: potency is read from the fitted curve at half-maximal effect; as to activity change, negative = inhibition: series mostly up to about 120 µM
Chain of Cytochrome P450 2C19 (Homo sapiens) (P33261 whole entry, looked up): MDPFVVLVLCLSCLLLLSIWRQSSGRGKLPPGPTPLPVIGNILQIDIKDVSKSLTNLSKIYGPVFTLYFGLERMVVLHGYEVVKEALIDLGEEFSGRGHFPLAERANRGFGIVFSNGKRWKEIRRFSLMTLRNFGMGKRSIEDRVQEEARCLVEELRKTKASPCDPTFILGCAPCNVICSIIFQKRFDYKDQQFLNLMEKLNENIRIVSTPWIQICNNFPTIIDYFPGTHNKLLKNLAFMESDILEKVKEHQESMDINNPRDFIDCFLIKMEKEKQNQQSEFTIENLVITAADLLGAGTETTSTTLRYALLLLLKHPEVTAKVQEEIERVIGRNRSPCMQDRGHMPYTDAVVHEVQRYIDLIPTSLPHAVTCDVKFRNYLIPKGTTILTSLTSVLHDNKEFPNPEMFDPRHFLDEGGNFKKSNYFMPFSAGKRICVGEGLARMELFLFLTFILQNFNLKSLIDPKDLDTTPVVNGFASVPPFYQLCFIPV
How it was run: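 Luminescent readout of CYP2C19 activity: luciferin product detected 20 min after adding detection reagent. Before that, compound and enzyme-substrate mix preincubated 10 min at room temperature; NADPH-regenerating system started a 1 h, 37C reaction. Ketoconazole as positive control.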

[13] = biological target: Cytochrome P450 2C9 (Homo sapiens) (UniProt P11712); assay: Cytochrome P450 Family 2 Subfamily C Member 9 (CYP2C9) small molecule antagonists: luciferase reporter qHTS assay (AID 1671198); also: nearly all actives have a fitted effect of over 50% in size; also: potency is read from the fitted curve at half-maximal effect; as to activity change, negative = inhibition: series mostly up to about 120 µM
Chain of Cytochrome P450 2C9 (Homo sapiens) (P11712 whole entry, looked up): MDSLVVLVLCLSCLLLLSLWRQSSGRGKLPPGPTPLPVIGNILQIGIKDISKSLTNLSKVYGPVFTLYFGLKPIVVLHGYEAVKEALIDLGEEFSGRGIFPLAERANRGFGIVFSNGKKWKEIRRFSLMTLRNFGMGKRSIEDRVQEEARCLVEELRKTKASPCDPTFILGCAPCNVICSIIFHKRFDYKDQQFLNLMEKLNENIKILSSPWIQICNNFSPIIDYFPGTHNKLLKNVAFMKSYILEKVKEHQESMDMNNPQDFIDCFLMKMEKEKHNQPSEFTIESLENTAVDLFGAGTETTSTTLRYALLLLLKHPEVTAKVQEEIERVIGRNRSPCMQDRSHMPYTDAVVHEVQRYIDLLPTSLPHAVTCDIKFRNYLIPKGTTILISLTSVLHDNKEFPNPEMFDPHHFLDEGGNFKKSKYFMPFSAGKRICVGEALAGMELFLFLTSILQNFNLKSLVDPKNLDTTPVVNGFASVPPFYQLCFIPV
How it was run: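 P450-Glo proluciferin substrate with CYP2C9 enzyme; 10 min RT preincubation, then NADPH regeneration 1 h at 37C; luciferin detection reagent 20 min RT, luminescence in relative luminescence units.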

[14] = biological target: Cytochrome P450 1A2 (Homo sapiens) (UniProt P05177); assay: Cytochrome P450 Family 1 Subfamily A Member 2 (CYP1A2) small molecule antagonists: luciferase reporter qHTS assay (AID 1671199); also: nearly all actives have a fitted effect of over 50% in size; also: potency is read from the fitted curve at half-maximal effect; as to activity change, negative = inhibition: series mostly up to about 120 µM
Chain of Cytochrome P450 1A2 (Homo sapiens) (P05177 whole entry, looked up): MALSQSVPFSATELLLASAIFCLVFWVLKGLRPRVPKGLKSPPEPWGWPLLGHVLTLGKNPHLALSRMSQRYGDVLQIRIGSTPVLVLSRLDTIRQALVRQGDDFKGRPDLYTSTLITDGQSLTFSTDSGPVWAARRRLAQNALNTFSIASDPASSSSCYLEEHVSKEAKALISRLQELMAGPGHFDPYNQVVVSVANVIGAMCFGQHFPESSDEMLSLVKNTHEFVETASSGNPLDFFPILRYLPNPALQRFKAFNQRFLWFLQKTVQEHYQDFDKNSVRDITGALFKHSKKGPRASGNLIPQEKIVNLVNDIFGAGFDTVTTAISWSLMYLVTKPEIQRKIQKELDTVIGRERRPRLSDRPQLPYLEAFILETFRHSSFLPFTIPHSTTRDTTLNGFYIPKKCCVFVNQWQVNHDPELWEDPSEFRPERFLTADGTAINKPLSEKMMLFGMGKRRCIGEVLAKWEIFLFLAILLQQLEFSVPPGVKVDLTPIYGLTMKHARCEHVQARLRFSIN
How it was run: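 Luminescence readout (relative luminescence units) after luciferin detection reagent, 20 min RT. Preceded by 1 h room-temperature CYP1A2 reaction with NADPH regeneration solution following 10 min compound preincubation with enzyme and proluciferin substrate. Furafylline positive control.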

[15] = biological target: Voltage-gated inwardly rectifying potassium channel KCNH2 (Homo sapiens) (UniProt Q12809); assay: Human Ether-a-go-go-Related Gene (hERG) channel small molecule antagonists: fluorescence cell-based qHTS assay (AID 1671200)
Chain of Voltage-gated inwardly rectifying potassium channel KCNH2 (Homo sapiens) (Q12809 whole entry, looked up): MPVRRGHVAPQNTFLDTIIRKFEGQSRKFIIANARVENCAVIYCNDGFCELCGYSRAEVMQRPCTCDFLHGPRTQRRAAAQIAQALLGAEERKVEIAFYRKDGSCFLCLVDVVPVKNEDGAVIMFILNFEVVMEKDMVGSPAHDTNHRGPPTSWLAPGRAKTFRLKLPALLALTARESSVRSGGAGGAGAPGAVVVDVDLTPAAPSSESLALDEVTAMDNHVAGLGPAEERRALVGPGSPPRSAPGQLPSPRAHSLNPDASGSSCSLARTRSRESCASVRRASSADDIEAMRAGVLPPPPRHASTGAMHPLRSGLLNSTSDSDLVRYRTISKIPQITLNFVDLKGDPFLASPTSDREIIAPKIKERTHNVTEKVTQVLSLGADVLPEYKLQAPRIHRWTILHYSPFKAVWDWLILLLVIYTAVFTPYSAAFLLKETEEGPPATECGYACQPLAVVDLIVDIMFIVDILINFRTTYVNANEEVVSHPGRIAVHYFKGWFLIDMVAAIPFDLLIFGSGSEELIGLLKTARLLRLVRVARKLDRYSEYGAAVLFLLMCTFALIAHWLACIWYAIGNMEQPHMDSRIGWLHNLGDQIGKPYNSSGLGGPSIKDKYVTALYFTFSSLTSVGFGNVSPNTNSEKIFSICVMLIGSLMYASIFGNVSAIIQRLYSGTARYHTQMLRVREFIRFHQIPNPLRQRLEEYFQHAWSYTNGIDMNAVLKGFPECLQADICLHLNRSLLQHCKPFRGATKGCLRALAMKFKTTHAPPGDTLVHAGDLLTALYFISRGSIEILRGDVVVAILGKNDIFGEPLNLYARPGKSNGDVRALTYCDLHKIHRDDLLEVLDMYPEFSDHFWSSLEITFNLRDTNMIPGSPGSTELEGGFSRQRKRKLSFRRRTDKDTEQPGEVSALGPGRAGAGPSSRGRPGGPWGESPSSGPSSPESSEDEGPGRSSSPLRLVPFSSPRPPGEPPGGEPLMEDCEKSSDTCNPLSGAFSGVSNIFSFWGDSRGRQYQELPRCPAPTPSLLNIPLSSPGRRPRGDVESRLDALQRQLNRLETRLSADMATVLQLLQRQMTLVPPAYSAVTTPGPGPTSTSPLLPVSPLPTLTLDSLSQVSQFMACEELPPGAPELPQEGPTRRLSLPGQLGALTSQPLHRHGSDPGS
How it was run: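 Kinetic two-minute fluorescence traces, sampled at 1 s, were collected following thallium stimulus of U2OS cells (1000 per well) that had been cultured overnight at 37 C and loaded with FluxOR II.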

[16] = biological target: Cytochrome P450 3A4 (Homo sapiens) (UniProt P08684); assay: Cytochrome P450 Family 3 Subfamily A Member 4 (CYP3A4) small molecule antagonists: luciferase reporter qHTS assay (AID 1671201)
Chain of Cytochrome P450 3A4 (Homo sapiens) (P08684 whole entry, looked up): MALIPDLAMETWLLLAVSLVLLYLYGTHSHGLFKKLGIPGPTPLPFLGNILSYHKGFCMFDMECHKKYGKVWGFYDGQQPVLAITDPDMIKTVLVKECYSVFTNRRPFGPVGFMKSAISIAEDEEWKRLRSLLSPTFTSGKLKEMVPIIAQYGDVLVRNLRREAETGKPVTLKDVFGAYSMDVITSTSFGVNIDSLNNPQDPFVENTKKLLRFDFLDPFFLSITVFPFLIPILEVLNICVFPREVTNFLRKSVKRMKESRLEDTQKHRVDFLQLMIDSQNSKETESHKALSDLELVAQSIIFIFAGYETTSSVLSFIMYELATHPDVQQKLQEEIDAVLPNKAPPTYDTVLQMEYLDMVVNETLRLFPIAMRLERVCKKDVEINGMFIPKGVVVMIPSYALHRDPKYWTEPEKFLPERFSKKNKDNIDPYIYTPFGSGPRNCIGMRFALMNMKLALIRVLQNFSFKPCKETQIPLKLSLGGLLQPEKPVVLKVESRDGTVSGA
How it was run: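 Proluciferin-to-luciferin conversion by CYP3A4, NADPH-regenerated, 1 h RT; luminescence read as RLU. Ketoconazole as control.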
% is scaled to controls: 0 for no effect and ±100 for the full control effect.

C[N+](C)(C)CCOC(N)=O
active: Potency [1] 3.38 µM
inactive: Potency [2] | Potency [3] | Potency [4] | outcome [5] | Potency [6] | Potency [7] | max activation [8] 0.11% | Potency [9] | Potency [10] | Potency [11] | Potency [12] | Potency [13] | Potency [14] | Potency [15] | Potency [16]

O=C(Nc1ccc([N+](=O)[O-])cc1)Nc1ccc([N+](=O)[O-])cc1
inactive: Potency [1] | Potency [2] | Potency [3] | Potency [4] | outcome [5] | Potency [6] | Potency [7] | max activation [8] -0.532% | Potency [9] | Potency [10] | Potency [11] | Potency [12] | Potency [13] | Potency [14] | Potency [15] | Potency [16]

N#C/C(=C1\SCC(c2ccccc2Cl)S1)n1ccnc1 (stereo unspecified)
active: Potency [7] 26.6 µM | Potency [10] 14.1 µM | Potency [11] 2.19 µM | Potency [12] 77.6 nM | Potency [13] 2.45 µM | Potency [14] 871 nM
inactive: Potency [1] | Potency [2] | Potency [3] | Potency [4] | outcome [5] | Potency [6] | max activation [8] -0.365% | Potency [9]

Cc1cc(O)c(C(C)C)cc1Cl
63.3 µM (active) and inactive: Potency [11]
active: Potency [12] 35.6 µM and 24.5 µM | Potency [13] 14.2 µM and 15.5 µM | Potency [14] 20 µM and 15.5 µM
inactive: Potency [1] | Potency [2] | Potency [3] | Potency [4] | outcome [5] | Potency [6] | Potency [7] | max activation [8] -0.692% | Potency [9] | Potency [10] | Potency [15] | Potency [16]

O=C(CCCN1CCN(c2ccc(F)cc2)CC1)NC1c2ccccc2CSc2ccccc21 (stereo unspecified)
active: Potency [2] 21.1 µM | Potency [11] 9.77 µM | Potency [12] 4360 nM | Potency [13] 6.92 µM
inactive: Potency [1] | Potency [3] | Potency [4] | outcome [5] | Potency [6] | Potency [7] | Potency [14]

CN1CCN(c2c(F)cc3c(=O)c(C(=O)O)cn4c3c2OCN4C)CC1
inactive: activation [1] 0.19% [at 11.8 µM] | activity change, negative = cytotoxicity [2] 4.15% [at 19 µM] | caspase activation [3] 0.165% [at 19 µM] | activity change, negative = cytotoxicity [4] 3.06% [at 19 µM] | caspase-3/7 activation [5] 0.0403% [at 19 µM] | activity change, negative = cytotoxicity [6] 8.88% [at 19 µM] | activation [7] -8.38% [at 19 µM] | max activation [8] -1.24% | Potency [9] | Potency [10] | activity change, negative = inhibition [11] -1.32% [at 23.6 µM] | activity change, negative = inhibition [12] -8.19% [at 23.6 µM] | activity change, negative = inhibition [13] 9.24% [at 23.6 µM] | Potency [14] | activity change, negative = inhibition [16] 3.15% [at 23.6 µM]

CNC(=O)N(c1ccccc1)c1ccccc1
active: Potency [4] 43.5 µM | Potency [7] 48.8 µM | Potency [11] 35.7 µM | Potency [14] 40100 nM
inactive: Potency [1] | Potency [2] | Potency [3] | outcome [5] | Potency [6] | Potency [12] | Potency [13] | Potency [15] | Potency [16]
